A selection: hits, their analogues and other compounds. The true share with any hit is near 9.2%.
ELG1 genotoxic – qHTS screen for small molecules that induce genotoxicity in human embryonic kidney (HEK293T) cells expressing luciferase-tagged ELG1. HEK293T ELG1-luciferase reporter, luminescence, 16 h. Potency, µM (doses to about 46 µM), actives largely listed as activators. actives 1.3% (n = 330,000). AID 504466, 2011; also: nearly all actives have a fitted effect of over 60% in size
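Quantitative HTS format in 1536-well plates. HEK293T ELG1-luciferase reporter cells receive test compound and are incubated 16 hr at 37 °C, 5% CO2; ONE-Glo added, 30 min room temperature, then luminescence read.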
SMN2 splice up – qHTS Assay for Enhancers of SMN2 Splice Variant Expression; actives 2.8% (n = 210,000); Potency, µM (series often up to 46.1 µM), usual class: activators; AID 1458, 2008; HEK293 SMN2-luciferase splicing reporter, luminescence, 30-36 h; also: nearly all actives have a fitted effect of over 55% in size
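qHTS luciferase splicing reporter: luminescence rises when SMN2 exon 7 is included in transfected HEK293 cells. Compound exposure lasted 30-36 h at 37C, with 4.5 mM final sodium butyrate as control, followed by a ONE-Glo read.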
FLuc modulator – qHTS profiling assay for firefly luciferase inhibitor/activator using purifed enzyme and Km concentrations of substrates (counterscreen for miR-21 project). Luciferin 4-monooxygenase (Photinus pyralis), P08659. purified FLuc, Km substrates, luminescence inhibition. Potency, µM (highest dose often 57.5 µM), hits mostly inhibitors. actives 6.9% (n = 360,000); also: nearly all actives have a fitted effect of over 55% in size
Target sequence (P08659 whole entry, looked up): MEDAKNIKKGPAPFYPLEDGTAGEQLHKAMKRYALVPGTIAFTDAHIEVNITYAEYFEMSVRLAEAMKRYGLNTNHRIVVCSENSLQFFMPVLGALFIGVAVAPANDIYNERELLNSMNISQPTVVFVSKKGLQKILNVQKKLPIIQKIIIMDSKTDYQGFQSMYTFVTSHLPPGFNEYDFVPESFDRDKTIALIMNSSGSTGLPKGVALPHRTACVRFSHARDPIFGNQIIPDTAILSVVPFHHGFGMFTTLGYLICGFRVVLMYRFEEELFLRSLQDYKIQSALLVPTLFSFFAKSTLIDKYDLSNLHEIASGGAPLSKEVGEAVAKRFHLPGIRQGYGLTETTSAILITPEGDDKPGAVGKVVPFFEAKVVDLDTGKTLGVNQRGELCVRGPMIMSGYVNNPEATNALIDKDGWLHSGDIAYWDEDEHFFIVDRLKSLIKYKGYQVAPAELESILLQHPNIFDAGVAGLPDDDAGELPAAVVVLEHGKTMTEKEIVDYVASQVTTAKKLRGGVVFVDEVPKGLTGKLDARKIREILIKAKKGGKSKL
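Purified P. pyralis luciferase, 10 nM final, with Km-level 10 uM D-luciferin and 10 uM ATP in 50 mM Tris acetate pH 7.5, 10 mM Mg acetate, 0.01% Tween-20, 0.05% BSA; 6-point qHTS titration about 60 µM downward; luminescence read.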
NPC1 prom act – qHTS Assay for NPC1 Promoter Activators. AID 485313, 2010. actives 2.4% (n = 320,000). Potency, µM (titrated, usually from 9.22 µM), usual class: activators. Huh7 NPC1 promoter luciferase reporter, 24 h; also: nearly all actives have a fitted effect of over 60% in size
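Stably transfected Huh7 (NPC1 promoter→luciferase), 1500 cells/well in Opti-MEM + 10% FBS, 2 h settle, then compound 24 h at 37 °C. Luminescence after 10 min with Amplite reagent.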
ELG1 DNA repair – qHTS screen for small molecules that inhibit ELG1-dependent DNA repair in human embryonic kidney (HEK293T) cells expressing luciferase-tagged ELG1 | HEK293T ELG1-luciferase reporter, luminescence, 16 h; DNA damage induced by 5-fluorouridine | Potency, µM (titrated, usually from 46.1 µM), hits mostly inhibitors | actives 2.3% (n = 330,000); also: nearly all actives have a fitted effect of over 55% in size
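Reporter activity after DNA damage by 5-fluorouridine is monitored. Compound-treated cells incubate 16 hr at 37 °C, then ONE-Glo is added for 30 min before luminescence reading.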
Rab9 promoter act – qHTS Assay for Rab9 Promoter Activators; Huh7 Rab9 promoter-luciferase reporter, luminescence, 24 h; Potency, µM (doses to about 9.22 µM), most hits filed as activators; actives 2.8% (n = 320,000); AID 485297, 2010; also: nearly all actives have a fitted effect of over 60% in size
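Rab9 promoter-driven luciferase in stably transfected Huh7 cells; 1500 cells/well rested 2 h, exposed to compound in DMSO for 24 h at 37 °C, 5% CO2. Luminescence read 10 min after adding luciferase reagent at ambient temperature.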
A number is an active result; – = inactive; ? = inconclusive; · = no result shown; [ ] = remark or other dose. Calls follow the shape of the dose curve; as a rule, active = well fitted curve in the direction sought with a large enough effect; inconclusive = small, poorly fitted or top-dose-only effect, or another doubt; inactive = no such curve, though single readings can be large; an effect the other way counts as inactive or inconclusive.

SMILES	ELG1 genotoxic	SMN2 splice up	FLuc modulator	NPC1 prom act	ELG1 DNA repair	Rab9 promoter act
CNC(=O)COC(=O)c1cccnc1SC	–	–	–	–	–	–
O=C(Nc1cccc([N+](=O)[O-])c1)Nc1cccc([N+](=O)[O-])c1	–	–	–	–	?	–
O=C(Nc1nc2c(F)c(F)c(F)cc2s1)c1ccco1	?	·	6.01µM	2.24µM	?	2.51µM
Cn1nnc(NC(=O)c2ccc(C(C)(C)C)cc2)n1	?	22.4µM	3.38µM	3.16µM	?	1.58µM
COc1cccc(/C=N/n2c(-c3ccco3)nc3ccccc3c2=O)c1	–	0.79µM	13µM	0.4µM	18µM	0.56µM
CSc1nsc(/C=C/Nc2ccc(O)cc2C)c1C#N	–	–	12µM	–	?	–
COc1ccc(-c2ccc(SCC(=O)Nc3cc(C)on3)nn2)cc1OC	–	·	–[2.3 µM]	–	–	?
COc1ccc(-c2cc(C(=O)Nc3ccc(C#N)cc3)no2)cc1	·	–	–	·	·	·
NS(=O)(=O)c1ccc(CCNC(=O)COC(=O)CC(c2ccccc2)c2ccccc2)cc1	–	–	–	–	21µM	–
Cc1ccc(C(=O)c2cn(Cc3ccc(F)cc3)c3nc(C)ccc3c2=O)cc1	·	–	–	·	·	·
COc1ccc(S(=O)(=O)N(C)c2ccc(C(=O)N3CCN(c4ccccc4)CC3)cc2)cc1OC	–	·	–	–	13µM	–
CC(=O)Nc1nnc(SCC(=O)N2C(C)CCCC2C)s1 (stereo not drawn)	–	·	–	–	–	–
CC(C)Oc1ccc(S(=O)(=O)N2CCCCC2)cc1NC(=O)C1CCC1	–	·	–	–	–	–
CC(=O)c1ccc(NS(=O)(=O)c2ccc3[nH]c(=O)[nH]c3c2)cc1	·	·	–	·	·	·
CCOC(=O)c1c(NC(=O)c2ccco2)sc(C(=O)N2CCCC2)c1C	–	–	–	–	?	–
N#C/C(=C\c1ccc(Cl)cc1)c1nc2ncccc2[nH]1	–	–	3.01µM	–	?	–
O=C(/C=C/c1ccco1)NCc1ccc2c(c1)OCO2	–	–	?	–	–	–
COc1cccc(C2=NS(=O)(=O)N(C)C(C(=O)Nc3ccccc3SC)=C2)c1	·	·	–	·	·	·
O=C(CSc1ccccc1C(=O)O)Nc1ccc2c(c1)OCO2	–	·	?	–	–	–
Cc1cc(Nc2ccc(Cl)cc2)n2ncnc2n1	–	·	–	–	–	–
CN1c2ccsc2C(O)=C(C(=O)Nc2ccccc2)S1(=O)=O	–	–	15µM	–	?	–
Cn1nc(C(=O)OCC(=O)c2ccc(Br)cc2)c2ccccc2c1=O	–	·	–	–	–	–
CCc1ccc(-n2c(N3CCN(c4cccc(Cl)c4)CC3)nc3ccccc3c2=O)cc1	·	–	–	·	·	·
O=C(N/N=C/C(Br)=C/c1ccccc1)C(O)c1ccccc1 (stereo not drawn)	–	·	15µM	–	?	–
CCCOc1ccc(C(=O)CCC(=O)OCC(=O)Nc2ccc(OCC)cc2)cc1	–	·	–	–	–	–
CCOC(=O)c1cnc(SCC(=O)c2ccc(Cl)cc2)nc1N	?	–	–	–	?	–
OCCNc1cc(-n2nc(-c3ccccc3)cc2-c2ccccc2)ncn1	–	–	–	–	16.4µM	–
